Structures are written as SMILES. The panel holds about 83,000 compounds, 20% with a hit somewhere; the sample as a whole holds those more often.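 Each cell line was grown in a 96-well plate and treated with one concentration of compound for 48 hours. Values below 10 were considered active.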 Calls of active or inactive are those of the source.

For this experiment, the system named is BT-549 breast. The experiment is described as follows: NCI-60 one-dose screen, 48 h (100 = growth as untreated, 0 = no growth, -100 = all killed). Conditions: 10 µM unless noted. The procedure:
Growth inhibition of the BT-549 human tumor cell line is measured as a screen for anti-cancer activity. Cells are grown in 96 well plates and exposed to the test compound for 48 hours. Compounds are tested at a single concentration, which is 10^-5 M for most compounds. The reported endpoint is percent growth (GI% or GIPRCNT), where numbers from 0 - 100% represent growth inhibition, and numbers from -100% - 0 represent cell death. For example, a value of 40 represents 60% growth inhibition. A value of 0 means no net growth occurred over the course of the experiment. A value of -40 indicates 40% of cells at the beginning of the experiment died by the end of the experiment. A value of -100 means all cells are dead at the end of the experiment.
NCI-60 Human Tumor Cell Lines Screen was performed using the standard one-dose NCI protocol, which is described in more detail at https://dtp.cancer.gov/discovery_development/nci-60/default.htm.
Compounds with GIPRCNT values below 10 were considered active. Activity score was based on GIPRCNT using the following formula: […]
Score is 0 for GIPRCNT values of 100 or above, 50 for GIPRCNT values of 0, and 100 for GIPRCNT values of -100.
As to `COC(=O)c1c2c(c(C)[n+]([O-])c1C)C(=O)C=C(NCc1cccc(Cl)c1)C2=O`, the growth was -82.3% (active).
Turning to `COc1ccc(Sc2ccc3[nH]c(=O)nc(N)c3c2)cc1`, the growth was 98.9% (inactive).
Turning to `CCN(CC)c1ccc(/C=C(\C#N)c2cc3ccccc3[nH]2)cc1`, the growth is 69.5% (inactive).
Regarding `COc1ccc(-c2nc(Nc3ccc(F)cc3)nc(Nc3ccc4c(c3)nc(C)n4Cc3ccccc3)n2)cc1`, the growth was 70.7% (inactive).
To `COc1cccc(C2C3=C(COC3=O)N(CCO)c3cc4c(cc32)OCO4)c1` (stereo not given) belongs 37.2% (inactive); to `CCOc1ccc(/C=N\N2CCCCCC2)cc1OCC`, 96.2% (inactive).
In the case of `FC(F)(F)c1cc(CNc2nc(Cl)ncc2Br)cc(C(F)(F)F)c1`, the growth was 90% (inactive).
The figure for `Cc1ccc(C)c2c1sc1nc3nc4sc5ccccc5n4c(=N)c3c(=O)n12` is 115% (inactive).
The figure for `Cc1cc(=O)oc2c1ccc1oc(C(=O)c3ccccc3)c(C)c12` is 101% (inactive).
For `O=C1/C(=C/c2ccc(Cl)cc2)CN(Cc2cn(CCCNc3ccnc4cc(Cl)ccc34)nn2)C/C1=C\c1ccc(Cl)cc1`, the growth was -87.6% (active).
To `COc1cc(/C=C/C(=O)C2=C(/C=C/c3ccc(O)c(OC)c3)NC(=O)NC2c2ccc(O)c(OC)c2)ccc1O` (stereo not given) belongs 93.4% (inactive).
To `C=CC(=O)N1CC2(CCC(n3nc(-c4ccc(Oc5ccccc5)cc4)c4c(N)ncnc43)CC2)C1` belongs -69.3% (active); to `O=c1[nH]c(=S)[nH]c(=O)n1Cc1cccc2ccccc12`, 107% (inactive).
For the compound `C=C(C)CCCC(C)CC#N` (stereo not given), the growth is 95.9% (inactive).
The figure for `O=C(N/N=C(\CS(=O)(=O)c1ccccc1)c1cc2cc(Br)ccc2oc1=O)c1ccccc1` is 102% (inactive); for `O=[N+]([O-])c1ccc2nc(N/N=C/c3ccc(O)cc3)sc2c1` it is 28.6% (inactive).
On to `CCN1CCN(C(=S)SCC(=O)Nc2nc3ccc(OC)cc3s2)CC1`, for which the growth was 89.5% (inactive).
`COc1ccc(-c2c3c(N)c4c(nc3nc3c2c(C)nn3-c2ccccc2)CCCCC4)cc1`: the growth is 80.9% (inactive).
The figure for `CCCCCCCCCCCC(=O)[O][Sn]([CH2]CCC)([CH2]CCC)[CH2]CCC` is -100% (active); for `Cc1ccc(S(=O)(=O)N2C/C(=C\c3cc(F)cc(F)c3)C(=O)/C(=C/c3cc(F)cc(F)c3)C2)cc1` it is -16.9% (active); for `Cc1ccc2nc(NC(=O)CSC(=S)N3CCN(C)CC3)sc2c1` it is 97.4% (inactive).
As for `COc1ccc(Nc2nc(NCCNc3ccnc4cc(Cl)ccc34)nc(N3CCOCC3)n2)cc1`, the growth is 83.7% (inactive).
The figure for `COc1cc2oc(-c3ccc(O)cc3)cc(=O)c2c(O)c1I` is 96.2% (inactive).
The figure for `COc1ccc(C2OCC(C)(C)CO2)cc1OC` is 109% (inactive); for `CC1=CN2C(=NC3=C(CCCC/C3=C\c3ccccc3)C2c2ccccc2)S1` (stereo not given) it is 108% (inactive); for `O=C(N/N=C/c1ccc2c(c1)OCO2)c1cnn2c1NC(c1ccccc1)C2` (stereo not given) it is 60.6% (inactive).
The figure for `COc1cc2nc(N3CCC[C@H](NC4=CC(=O)c5ccccc5C4=O)C3)nc(N)c2cc1OC` is 105% (inactive).
In the case of `COC(=O)c1c2c(c(C)[n+]([O-])c1C)C(=O)C=C(NCc1cccc(OC)c1)C2=O`, the growth was -95% (active).
Take `COc1cc(-c2nc3ccccc3o2)cc(CN2CCN(c3ccccc3)CC2)c1O`: the growth is 55.3% (inactive).
The figure for `Cc1nn(-c2ccccc2)c2nc3nc4c(c(N)c3c(-c3ccc(Cl)cc3)c12)CCC4` is 114% (inactive).
Regarding `Cn1c2c(cc(S(=O)(=O)c3ccccc3)c1=O)CCc1c-2cnn1-c1ccccc1Cl`, the growth is 101% (inactive).
To `CCOC(=O)c1[nH]c2cc(Cl)ccc2c1[C@@H](C(=O)NC(C)(C)C)N(CC)C(=O)CCCCC#Cc1cccc2c1CN(C1CCC(=O)NC1=O)C2=O` (stereo not given in full) belongs 3.98% (active).
To `O=C(NC1CC1)c1cc2n(n1)CC(c1ccccc1)N2` (stereo not given) belongs 99.7% (inactive).
Turning to `CCOC(=O)c1cc2c(n(C)c1=O)-c1cnn(-c3ccc(OC)cc3)c1CC2`, the growth is 101% (inactive).
To `CON=C1C[C@]2(C[C@@H]3C[C@@H](C/C=C(\C)C[C@@H](C)/C=C/C=C4\CO[C@@H]5[C@H](O)C(C)=C[C@@H](C(=O)O3)[C@]45O)O2)O[C@H](/C(C)=C/C(C)C)[C@H]1C` belongs 89.2% (inactive); to `O=C1/C(=C/c2ccc([N+](=O)[O-])cc2)Oc2ccc(O)cc21`, 96.5% (inactive); to `CCCCCCCCCCCCSC1=CC(=O)C=CC1=O`, 16.5% (inactive).
The figure for `Cc1c(C)n(CC(O)CNC2CCCCC2C)c2ccccc12` (stereo not given) is -94.3% (active); for `Cc1ccc2c(N/N=C\c3ccco3)cc(C)nc2n1` it is 87.7% (inactive).
The figure for `C=CC[P+](c1ccccc1)(c1ccccc1)c1ccccc1` is 47.5% (inactive).

Values taken from PubChem BioAssay (NCI).
